Source: PubChem (National Center for Advancing Translational Sciences (NCATS))
JMJD2A Tudor inh: blocks the human JMJD2A Tudor domain | O75164 | AlphaScreen JMJD2A-Tudor / H3K4me3 peptide binding | Potency, µM (series often up to 114 µM), without a hit: at the highest dose activity change, negative = inhibition, hits mostly inhibitors | 4.4% of 390,000 active | AID 504339; further: on the % scale 0 is the no-effect control and ±100 the full control effect; nearly all actives have a fitted effect of over 50% in size
HP1b chromo inh: inhibitors of HP1-beta chromodomain binding to methylated histone tails. P83916. AlphaScreen HP1-beta / biotin-H3K9me3 peptide binding. Potency, µM (highest dose often 114 µM), for the others: top-dose activity change, negative = inhibition, hits mostly inhibitors. 0.56% of 390,000 active; further: nearly all actives have a fitted effect of over 70% in size
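AlphaScreen: HP1-beta (50 nM) preformed 30 min with biotin-H3(1-18)K9me3 peptide (50 nM) in PBS pH 7.4, 0.01% Tween-20. Compound added for 30 min at RT, then streptavidin donor/nickel chelate acceptor beads (10 ug/mL) for 30 min.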
G9a block: G9a (human) methyltransferase inhibition; G9a H3K9 monomethylation, AlphaScreen, 2 h; Potency, µM (series often up to 102 µM), inactives show at the highest dose activity, negative = inhibition, actives largely listed as inhibitors; 8.8% of 350,000 active; further: on the % scale 0 is the no-effect control and ±100 the full control effect; nearly all actives have a fitted effect of over 75% in size
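Quantitative HTS format: methyltransferase activity on a biotin-tagged H3K9 peptide is measured by AlphaScreen, using a rabbit anti-monomethyl-H3K9 antibody with streptavidin donor and anti-IgG acceptor beads. Final levels are 20 nM enzyme, 500 nM peptide, 20 uM SAM; 2 h RT.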
PLK1 PBD inh: PLK1 (human) polo-box domain binding inhibition; 2.8% of 360,000 active; Potency, µM, for the others: max response, negative = inhibition, most hits filed as inhibitors; P53350; Plk1 PBD binding of FITC phosphopeptide, fluorescence polarization; AID 720504; further: series mostly up to about 57 µM; on the % scale 0 is the no-effect control and ±100 the full control effect; nearly all actives have a fitted effect of over 65% in size
BAZ2B block: blocks human BAZ2B. Q9UIF8. AlphaScreen BAZ2B-H3K14Ac peptide displacement. Potency, µM (titrated, usually from 114 µM), without a hit: top-dose activity change, negative = inhibition, hits mostly inhibitors. 4.4% of 360,000 active. AID 504333; further: on the % scale 0 is the no-effect control and ±100 the full control effect; nearly all actives have a fitted effect of over 60% in size
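AlphaScreen displacement of biotin-H3(5-23)K14Ac peptide (50 nM final) from BAZ2B (50 nM final) in PBS pH 7.4, 0.01% Tween-20; complex preformed 30 min RT, then compounds (top 110 uM) 30 min RT, beads 20 min dark.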
ALOX12 inh: blocks human arachidonate 12S-lipoxygenase; P18054; purified 12hLO, xylenol orange hydroperoxide absorbance; Potency, µM (titrated, usually from 108 µM), without a hit: at the highest dose activity change, negative = inhibition, usual class: inhibitors; 1.1% of 580,000 active; further: on the % scale 0 is the no-effect control and ±100 the full control effect
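Purified human 12hLO (150 nM final) in 25 mM Hepes, 0.01% Triton X-100, pH 7.0 was preincubated 15 min at room temperature with compound. Then 40 uM arachidonic acid was added, 30 min. Hydroperoxide was read by Fe-XO absorbance ratio 573/405 nm.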
TbPYK inh: confirmation of Trypanosoma brucei pyruvate kinase inhibitors | Potency, µM (highest dose often 76.9 µM), for the others: top-dose activity change, negative = inhibition, hits mostly inhibitors | 67% of 890 active | recombinant TbPYK, Kinase-Glo ATP luminescence | shares compounds with PLK1 PBD inh; further: on the % scale 0 is the no-effect control and ±100 the full control effect; nearly all actives have a fitted effect of over 70% in size
TbPYK ADP-Glo: TbPYK inhibition, orthogonal confirmation | shares compounds with PLK1 PBD inh | recombinant TbPYK, ADP-Glo luminescence, 60 min | Potency, µM (titrated, usually from 76.9 µM), for inactives: top-dose activity change, negative = inhibition, actives largely listed as inhibitors | 62% of 890 active | AID 720584; further: on the % scale 0 is the no-effect control and ±100 the full control effect; nearly all actives have a fitted effect of over 75% in size
* hit, by the source's call; ? = inconclusive; / = no result given; [ ] = another dose, or the depositor's remark. Hits are enriched below; roughly 9% of the tested compounds scored in any of these assays. The call rests on the fitted dose curve; in most records, active means well fitted curve in the direction sought with a large enough effect; inconclusive means small, poorly fitted or top-dose-only effect, or another doubt; inactive means no such curve, though single readings can be large; an effect the other way counts as inactive or inconclusive. Potency means the concentration at half of the fitted maximal effect.

SMILES | JMJD2A Tudor inh | HP1b chromo inh | G9a block | PLK1 PBD inh | BAZ2B block | ALOX12 inh | TbPYK inh | TbPYK ADP-Glo
Cc1ccc(N(C(C)C(=O)Nc2cccc(N(C)S(C)(=O)=O)c2)S(C)(=O)=O)cc1 (stereo not drawn) | -18% | 16% | 0% | -14% | 4% | -9% | / | /
Cc1nn(C)c(Sc2ccccc2N)c1[N+](=O)[O-] | 18µM* | -17% | 7.9µM* | 13µM* | -37% | ? | 13µM* | 13µM*
Cc1ccc(N=c2ssnc2Cl)cc1 | 32µM* | 16µM* | 1.6µM* | 1.7µM* | 45µM* | 1.6µM* | 6.3µM* | 8.9µM*
OCc1ccccc1-c1nc(NCc2ccccc2)nc2ccsc12 | / | / | / | ? | / | 14µM* | ? | ?
O=C(O)c1ccccc1C(=O)NCc1ccc(F)cc1 | -9% | 10% | -28% | -5% | 4% | 2% | / | /
Cc1cc(Cl)ccc1NS(=O)(=O)c1c(C)[nH]c(=O)[nH]c1=O | ? | 35% | 6% | 0% | 0% | 13% | / | /
O=C(NCCN1C(=O)S/C(=C\c2ccc(OC(F)F)cc2)C1=O)C1=COCCO1 | -4% | 45% | ? | -10% | -27% | / | / | /
CC(C)(C)c1ccc(S(=O)(=O)C(C)(C)C)cc1 | -9%[11.4 µM] | 58% | -3% | -13% | -12% | -30% | / | /
COc1ccc(OC)c(N=c2ssnc2Cl)c1 | ? | ? | 1.1µM* | 2.7µM* | 25µM* | ? | 16µM* | 14µM*
CC(NC(=O)c1sc2cc([N+](=O)[O-])ccc2c1Cl)C(C)(C)C (stereo not drawn) | 50µM* | 6.3µM* | 1.6µM* | 1.2µM* | -16% | 32µM* | 4µM* | 11µM*
Cc1ccc(S(=O)(=O)N(C)C)cc1NC(=O)COC(=O)CSc1ccccc1 | -14% | 28% | -41% | 1% | -4% | -20% | / | /
CCN(CC)S(=O)(=O)c1ccc(C(=O)NC(=S)N(CCC#N)Cc2cccnc2)cc1 | -9% | 18% | 13µM* | -9% | 4% | -20% | 13µM* | 13µM*
CC(C)C(=O)Nc1c(-c2cc(=O)oc3ccc(Cl)cc23)oc2ccccc12 | / | / | / | / | / | 14% | / | /
Cc1ccc(C(=O)N2CCC3(CC2)NCCc2[nH]cnc23)cc1 | 21% | 43% | / | 3% | -33% | ? | / | /
CCN(CC)c1ccc(N)cc1S(=O)(=O)Nc1ccccc1OC | ? | 11µM* | 2.5µM* | 3.4µM* | ? | ? | 7.9µM* | 11µM*
N#C/C(=C\c1ccc(C(=O)O)cc1)c1ccccn1 | 9% | 46% | 15%[12.7 µM] | -7% | -17% | -9% | ? | 2%
CC1=CC(=O)C(C(C)C)=CC1=NC(=O)c1ccc(C)cc1 | 50µM* | 22µM* | 8.9µM* | 2.7µM* | 40µM* | ? | 7.9µM* | 7.9µM*
COc1ccc(C(=O)CSc2nnc(-c3ccco3)c(-c3ccco3)n2)cc1 | 22µM* | ? | 8.9µM* | 27µM* | 20µM* | 20µM* | 25µM* | 35µM*
COC(=O)c1c(-c2ccc(C(C)(C)C)cc2)csc1NC(=O)C1C2CCC(O2)C1C(=O)O (stereo not drawn) | ? | ? | 1.8µM* | 2.7µM* | -12% | ? | 4.5µM* | 14µM*
CC(=O)C1=C(C)NC(SCC(=O)c2ccc(F)cc2)=C(C#N)C1CC(C)C (stereo not drawn) | 13µM* | 26% | 3.5µM* | ? | -29% | ? | 1.1µM* | 1.8µM*
COC(=O)[C@H]1C[C@@]2(O)CN(S(=O)(=O)c3ccc(C)cc3)C[C@@]2(OC(=O)Nc2cccs2)C[C@H]1C(=O)OC | / | / | / | -20% | / | ? | / | /
CCOc1cc2c(c3c1C(c1ccccc1)N(S(=O)(=O)c1ccc(C)cc1)C3)C(=O)C=CC2=O (stereo not drawn) | / | / | / | ? | / | 1.1µM* | 1.6µM* | 2.8µM*
COc1ccccc1Cc1nc2ccccc2nc1SCC(=O)NCCc1ccccc1 | -2% | 26%[57 µM] | 12%[59 µM] | / | 1% | 0% | / | /
